# Screens as filed in PubChem.
# D2 ag-1 – activates the human D2 dopamine receptor | activation, % (test concentration not listed) | DiscoveRx PathHunter D2 beta-arrestin, luminescence, 90 min; 100% = 57 uM dopamine signal | hit rate 0.084% among 360,000 | P14416; in the data active means activation above about 40%; inconclusive means between about 15% and that limit
#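 Agonist mode: compounds alone added to overnight-plated D2 PathHunter cells for 90 min at 37 C, with 57 uM final dopamine (EC100) defining full response. Beta-arrestin recruitment detected by chemiluminescent reagent, read after 1 h at ambient temperature.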
# D2 PAM-1 – D2 dopamine receptor (human) potentiation | P14416 | HEK293 T-REx D2, calcium flux, EC20 dopamine potentiation | potentiation, % at 10 µM | hit rate 0.34% among 340,000 | AID 485347;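 active means potentiation over 3 SD above the plate norm, cut at about 30% in these data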; further: 0% is about no effect
#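 Potentiation of an EC20 dopamine calcium response is measured in a force-coupled, tetracycline-inducible Hek293 Trex D2 line. Compound-only kinetic reads over 180 s flag agonists before dopamine addition.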
# D2 PAM-2 – positive allosteric modulators of human D2 dopamine receptor | potentiation, % (no concentration beside the values) | DiscoveRx D2 beta-arrestin cells, luminescence, 90 min; 100% = 57 uM dopamine signal | hit rate 0.23% among 360,000 | AID 624464 | P14416; in the data active means potentiation above about 50%; inconclusive means mostly about 30% to 49%
#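 PathHunter D2 cells, attached overnight at 37 deg C, received compound in DMSO plus dopamine at EC20 (50 nM final) for 90 min at 37 deg C. Beta-arrestin recruitment was read as luminescence after 1 h with detection reagent at ambient temperature.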
# D2 ag-2 – D2 dopamine receptor (human) agonism; P14416; HEK293 T-REx D2 cells, calcium flux agonist mode; activation, % at 2 µM; hit rate 0.53% among 340,000;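 active means activation over 3 SD above normal in the single-dose calcium agonist read, cut at about 30% in these data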; further: 0% is about no effect
#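 HEK293 Trex D2 cells, tetracycline-induced, o/n 30 C 5% CO2; no-wash Ca dye, RT 30–90 min; 10-cycle baseline, 23 nl cpd added, kinetic Ca read 180 s; agonist hits = positive Ca response.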
# D2 antagonist – antagonists of human D2 dopamine receptor; P14416; HEK293 TREx D2 cells, calcium flux, dopamine EC80; inhibition, % at 10 µM; hit rate 2% among 340,000; in the data active means inhibition above about 30%; inactive means below that, where a call was filed; further: 0% is about no effect
#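 Antagonism is scored as inhibition of an EC80 dopamine-evoked calcium signal in a force-coupled, tetracycline-inducible HEK293 T-REx D2 line, with compound present 180 s before agonist.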
# D3 ag – D3 receptor agonism confirmed, beta-arrestin readout. hit rate 4% among 2,300. shares compounds with D2 ag-2. Potency, µM (highest dose often 76.9 µM), without a hit: top-dose activation, hits mostly activators. DiscoveRx D3 beta-arrestin cells, luminescence, 90 min;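 further: potency means the concentration at half of the fitted maximal effect; 100% = dopamine control response; nearly all actives have a fitted effect of over 70% in size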
# Target sequence (P35462 whole entry, looked up): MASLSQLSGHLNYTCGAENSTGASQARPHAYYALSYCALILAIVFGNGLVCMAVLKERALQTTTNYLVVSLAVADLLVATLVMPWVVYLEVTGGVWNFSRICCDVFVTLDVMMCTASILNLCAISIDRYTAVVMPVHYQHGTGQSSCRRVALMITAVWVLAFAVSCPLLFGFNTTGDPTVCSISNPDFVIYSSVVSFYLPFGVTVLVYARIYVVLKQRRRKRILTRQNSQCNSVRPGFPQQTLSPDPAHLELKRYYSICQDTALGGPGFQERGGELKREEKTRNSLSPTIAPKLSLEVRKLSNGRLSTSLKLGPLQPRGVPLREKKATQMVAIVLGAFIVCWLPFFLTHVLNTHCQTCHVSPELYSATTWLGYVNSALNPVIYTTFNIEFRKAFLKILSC
# D2 ag-3 – activates human D2 dopamine receptor in D3 counterscreen; shares compounds with D2 ag-2; DiscoveRx PathHunter D2 beta-arrestin, luminescence, 90 min; response scale: percent relative to full dopamine signal; Potency, µM (doses to about 76.9 µM), without a hit: top-dose activation, hits mostly activators; hit rate 5.9% among 2,300; AID 720507; further: potency means the concentration at half of the fitted maximal effect; % of control where 0% means no effect; nearly all actives have a fitted effect of over 70% in size
# The depositor's hits bear a star; ? = inconclusive; / = no result given; ! = repeats disagree. Sampled rows, rich in hits. Any-hit rate of the full collection: about 2.4%. Unless noted, the call rests on the fitted dose curve; in most records, active means well fitted activation curve with a large enough effect; inconclusive means small, poorly fitted or top-dose-only effect; inactive means flat fitted curve, though single readings scatter.
SMILES,D2 ag-1,D2 PAM-1,D2 PAM-2,D2 ag-2,D2 antagonist,D3 ag,D2 ag-3
Cc1ccccc1C(=O)O/N=C(\c1ccccc1)c1ccccn1,?,-24,13,77*,72*,?,?
Cc1ccc(-n2c(N)cc(=O)nc2SCC(=O)N2CCN(c3ccccc3)CC2)cc1C,-2,4,-20,4,-5,/,/
C/C(=N\NC(=O)c1nnn(-c2nonc2N)c1-c1ccc2c(c1)OCO2)c1ccccc1,-4,24,4,10,-58,-8%,-7%
CCOC(=O)Cn1nnnc1CN(Cc1ccc(OC)cc1)Cc1cc2cc(CC)ccc2[nH]c1=O,-1,-9,-10,-2,18,-5%,-2%
CCC(C)(C)C1CCC2(CC1)NC(=O)N(CC(=O)N(C)Cc1ccc3c(c1)OCCO3)C2=O (configuration not stated),7,-4,0,0,9,1%,7%
Cc1ccc(C)c(NC(=O)CCN2CCN(c3ccccc3F)CC2)c1,-5,-16,-16,47*,67*,?,9%
COc1ccccc1CNS(=O)(=O)c1cc2c3c(c1)CCN3C(=O)CC2,0,11,?,0,75*,10%,8%
Cc1ccc(-c2nc3cc(C(C)C)ccc3o2)cc1NC(=O)c1cc([N+](=O)[O-])ccc1N1CCOCC1,/,-2,/,-1,/,/,/
Fc1ccc(NC(=S)N2CCCC(c3ccccc3)=N2)cc1,-4,3,5,26,-2,-6%,22%
O=C(Nc1cccc(C(F)(F)F)c1)N1CCC(CN2CCCCCC2)CC1,/,2,/,1,/,/,/
COc1ccc(C(=O)OCC(=O)N2CCN(C(=O)c3ccco3)CC2)c(OC)c1OC,0,/,-7,/,/,/,/
O=C(c1ccco1)N1CCN(C(=O)c2cc3cc([N+](=O)[O-])ccc3oc2=O)CC1,1,6,-3,1,-13,/,/
COC(=O)c1c(NC(C)=O)sc2c1CCN(Cc1ccccc1)C2,0,-21,-9,38*,-24,7%,12%
CC(C)N1CCN(CC2COc3ccccc3O2)CC1 (configuration not stated),-5,-10,-10,35*,4,-7%,-1%
CCOC(=O)N1CCc2[nH]c3ccc(C)cc3c2C1,3,21,-13,29,-16,-8%,0%
CCOc1ccc(/C(O)=C2/C(=O)C(=O)N(c3ncccn3)C2c2ccccc2)cc1 (configuration not stated),-8,-18,-11,50*,-5,-9%,-5%
Oc1ccc(Cl)cc1CNCc1ccc(Cl)cc1,0,-20,-81,1,-6,-3%,-2%
COc1cc(/C=C/C(=O)OCC(=O)Nc2cc(C)c(C)cc2[N+](=O)[O-])ccc1O,0,9,-8,-1,22,-4%,-2%
CCCCN1C(=O)c2[nH]nc(-c3ccccc3O)c2C1c1ccc(C(C)(C)C)cc1 (configuration not stated),/,-4,/,0,/,/,/
O=C(Nc1ccc(C(F)(F)F)cc1[N+](=O)[O-])O[C@H]1[C@H](Cc2ccccc2)NS(=O)(=O)[C@H]2C[C@@H]3C=C[C@]12O3,?,-23,11,44*,-3,12%,13%
CCN(C(=O)CSc1nc2ccccc2n1CC(=O)Nc1cccc(C#N)c1)c1ccccc1,/,2,/,/,/,/,/
COc1ccc(C(=O)O)cc1NC(=S)NC(=O)CSc1ccc(Cl)cc1,0,5,0,-1,6,-15%,-4%
CCOC(=O)c1c(NC(=O)C(C)Sc2cccc[n+]2[O-])sc2c1CCN(Cc1ccccc1)C2 (configuration not stated),-5,14,-16,42*,-6,-3%,-7%
O/C=c1\ccc2cccc3nc(C(F)(F)F)nc1c23,4,-1,15,3,-20,/,/
OC(CN1CCN(c2ccccn2)CC1)Cn1c2ccc(Cl)cc2c2cc(Cl)ccc21 (configuration not stated),-6,3,-1,9,-3,/,/
SMILES,D2 ag-1,D2 PAM-1,D2 PAM-2,D2 ag-2,D2 antagonist,D3 ag,D2 ag-3
COCc1ccc(-c2ccc3c(c2)c(C#Cc2ccsc2)c(-c2cc(OC)cc(OC)c2)n3C)cc1,-1,-8,-4,1,-20,-5%,-4%
CN1CC2=Cc3ccccc3OC23Oc2ccccc2C=C3C1,-8,-18,-42,59*,64*,-19%,-8%
CCN(CCCC(=O)c1ccc(F)cc1)CCc1ccccc1,13,-22,-24,83*,102*,?,17%
COc1ccccc1CCNCc1ccc(OC)c(OCc2ccccc2)c1,-2,/,-16,/,/,/,/
O=C(CN1C(=O)COc2ccccc21)NCCCN1CCN(c2ccccc2F)CC1,14,-18,-32,56*,78*,2%,20%
COc1ccc([C@H]2CC(=O)C=C(c3cccc(OCc4ccccc4)c3)C2)cc1,-3,-7,-12,-1,9,-11%,-3%
CCN(CC)S(=O)(=O)c1ccc2c(c1)N(CC(=O)Nc1ccc(OC)cc1)C(=O)CS2,/,18,/,-1,/,/,/
O=C(Oc1ccc(-c2ccccc2)cc1)N1CCOCC1,1,3,-1,0,5,/,/
O=S(=O)(c1ccc(OCC(O)CN2CCCC2)cc1)N1CCOCC1 (configuration not stated),1,3,-6,0,2,/,/
CC(C)OCc1cc(CN2CCN(c3ccccc3)CC2)c(O)c2ncccc12,/,10,/,-1,/,/,/
C/C(=N\NC(=O)CN1CCCCC1)c1ccccc1O,9,-30,-19,65*,85*,10%,13%
COc1ccc(O)c(-c2nc(N)nc(N)n2)c1,-1,14,-5,0,-11,-4%,-4%
COc1ccc(CCC(=O)Nc2ccc(C)c(S(=O)(=O)N(C)C)c2)cc1OC,-2,7,-10,0,-19,/,/
Cc1cccc(C(=O)NCCN2CCN(c3ccccc3)CC2)c1,2,-22,-21,49*,91*,?,6%
O=C(c1cccc(Cl)c1)N1c2ncnn2C2(CCCCC2)[C@@H]2CCCC[C@@H]21,/,13,/,-2,/,/,/
CC(C)(O[C@@H]1O[C@H](CO)[C@@H](O)[C@H](O)[C@H]1O)[C@@H]1CC=C(C(=O)O)CC1,-2,10,5,-1,-18,-3%,-2%
Cc1cc2c(cc1C)NC(CC(=O)Nc1ccccc1SC(F)(F)F)C(=O)N2 (configuration not stated),/,4,/,2,/,/,/
COc1ccc(C(=O)Nc2ccccc2N2CCOCC2)cc1[N+](=O)[O-],-2,10,-10,2,1,/,/
Cn1c(=O)cc(SCC(=O)N2CCN(Cc3ccc4c(c3)OCO4)CC2)c2ccccc21,6,-10,3,38*,41*,1%,11%
COc1ccc(-c2coc3c(C(=O)Nc4cccnc4)cccc23)c(C)c1,5,/,-4,/,/,/,/
